# Screens (PubChem BioAssay)
# LYP act – increases human PTPN22 phosphatase activity; Q9Y2R2; recombinant LYP, DiFMUP fluorescence; 0 = plate median, 100 = signal doubled; activation, % at 2 µM; 96,000 compounds, 0.11% hits; AID 697;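 active = activation at 2 µM above a set limit, the mean plus 5 SD, cut at about 37% in these data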
# Target sequence (Q9Y2R2 whole entry, looked up): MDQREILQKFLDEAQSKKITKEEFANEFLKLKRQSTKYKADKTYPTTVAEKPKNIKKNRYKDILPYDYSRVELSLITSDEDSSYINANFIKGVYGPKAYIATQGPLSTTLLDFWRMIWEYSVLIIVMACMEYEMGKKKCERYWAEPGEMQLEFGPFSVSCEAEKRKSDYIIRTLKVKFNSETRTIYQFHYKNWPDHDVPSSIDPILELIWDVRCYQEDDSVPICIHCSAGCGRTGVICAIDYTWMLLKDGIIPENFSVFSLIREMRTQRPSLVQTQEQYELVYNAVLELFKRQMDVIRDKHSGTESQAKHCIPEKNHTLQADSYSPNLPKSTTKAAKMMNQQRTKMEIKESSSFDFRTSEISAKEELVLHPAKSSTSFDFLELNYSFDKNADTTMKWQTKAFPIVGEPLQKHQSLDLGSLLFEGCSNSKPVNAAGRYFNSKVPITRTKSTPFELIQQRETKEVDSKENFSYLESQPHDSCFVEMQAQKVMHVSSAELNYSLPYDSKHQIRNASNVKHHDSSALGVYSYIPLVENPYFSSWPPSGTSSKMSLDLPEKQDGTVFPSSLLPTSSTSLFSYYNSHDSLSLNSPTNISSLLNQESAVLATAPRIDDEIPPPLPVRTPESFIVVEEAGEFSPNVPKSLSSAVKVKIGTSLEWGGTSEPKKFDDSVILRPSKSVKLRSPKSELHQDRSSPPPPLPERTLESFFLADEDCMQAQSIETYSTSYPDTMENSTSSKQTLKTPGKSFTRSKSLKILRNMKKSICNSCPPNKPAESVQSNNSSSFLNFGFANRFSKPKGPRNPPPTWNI
# LYP inh 2 – blocks human PTPN22 phosphatase activity; Q9Y2R2; AID 640; 96,000 compounds, 0.21% hits; recombinant LYP catalytic domain, DiFMUP fluorescence; inhibition, % at 2 µM;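 active = inhibition at 2 µM at or above a set limit, the screen mean plus 3 SD, cut at about 24% in these data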
# Measles CPE – protection of cells from measles virus; Measles virus-infected cells, CPE protection, absorbance; protection (pct of control), % at 4 µM; 140,000 compounds, 1.5% hits; AID 841; in the data active = protection mostly above about 24%, no sharp cut-off; inactive = mostly below about 26%
# A number is an active result; i = inactive; nt = no result given. Most compounds without a hit are left out; they make up all but 1.7% or so of the library.
SMILES,LYP act,LYP inh 2,Measles CPE
CCN(CC)c1ccc(NC(=O)c2ccccc2F)cc1S(=O)(=O)Nc1ccccc1OC,nt,nt,i
O=C(Cn1c(S(=O)(=O)Cc2ccccc2)nc2ccccc21)N1CCCCC1,i,i,i
CCOCC(=O)N1CCc2ccccc21,i,i,i
CC1CCCCN1C(=O)Nc1cccc(Cl)c1 (stereo not given),i,i,i
O=C(O)C1CCCN1C(=O)Nc1ccccc1 (stereo not given),i,i,i
Cc1cc(C)cc(OCC(=O)OCC(=O)NCCC2=CCCCC2)c1,nt,nt,i
COC(=O)N/N=C/c1ccc([N+](=O)[O-])o1,i,i,i
O=C(O)CSc1nnc(-c2ccccc2)o1,i,i,33.2
O=C(CN(Cc1ccco1)C(=O)CNS(=O)(=O)c1ccc(F)cc1)NCCc1ccccc1,nt,nt,38.6
CC(C)NC(=O)c1ccccc1-c1nc(-c2ccccc2Cl)no1,i,i,i
O=C(COc1ccc([N+](=O)[O-])cc1)N(Cc1ccccc1)Cc1ccccc1,nt,nt,31.5
COc1ccc(S(=O)(=O)N(CC(=O)N2CCOCC2)Cc2ccccc2)cc1,i,i,i
CC(=O)Oc1ccc(C(=O)Nc2ccccc2C(=O)NCC(C)C)cc1,nt,nt,54.0
CCn1cc[n+](C)c1P(c1ccccc1)c1ccccc1,nt,nt,i
COc1cccc(-c2nnc(SCC(N)=O)n2-c2ccc(Cl)cc2)c1,i,i,56.7
CCCn1c(SCC(=O)O)nc2ccccc21,i,i,i
COC(=O)c1sccc1NC(=O)CN(C)NS(=O)(=O)c1ccc(Cl)cc1,i,i,43.6
CCC1(c2ccc(F)cc2)NC(=O)N(CC(=O)N2CCOCC2)C1=O (stereo not given),i,i,nt
O=C(CCC(=O)Nc1ccccc1)NCCO,i,i,i
O=C(N/N=C\CCc1ccccc1)c1ccco1,nt,nt,57.1
Cc1ccc(-n2c(-c3ccncc3)nnc2-c2cccs2)cc1,i,i,nt
COc1ccc(-c2nc(-c3ccc(NC(=O)c4ccc(Br)o4)cc3)no2)cc1OC,i,i,i
CCCC(=O)Nc1c(C(=O)OCC)[nH]c2ccccc12,i,i,39.3
Cc1ccc(C)c(NC(=S)NNC(=O)c2cc3c(s2)CCC(C)C3)c1 (stereo not given),nt,nt,i
CS(=O)(=O)N(Cc1ccc(C(=O)NCc2ccco2)cc1)c1ccccc1,i,i,34
SMILES,LYP act,LYP inh 2,Measles CPE
COc1ccc(CCNC(=O)c2cc(CC(C)C)on2)cc1OC,i,i,40
FC(F)(F)c1cc(C(F)(F)F)c2ccc(Oc3ccccc3)nc2n1,i,i,43
O=c1[nH]c(NC2CCCCC2)c([N+](=O)[O-])c(=O)[nH]1,nt,nt,28.3
O=C(CSc1nnc(-c2ccncc2)o1)Oc1ccccc1,i,i,i
Cc1c(C(=O)O)oc2c1/C(=N\O)CC(C)(C)C2,nt,nt,44.0
COc1ccc(-c2nnc(SCC(=O)c3cccs3)n2-c2ccc(Cl)cc2)cc1,nt,nt,i
CCOc1ccc(-c2cc(CCCC(=O)N3CCN(c4ccc(OC)cc4)CC3)no2)cc1,i,i,i
COCCCNC(=O)c1ccc([N+](=O)[O-])c(Cl)c1,nt,nt,36
CCc1[nH]c(=S)c(C#N)c2c1CCCC2,nt,nt,i
O=C(CCSc1ccc(Cl)cc1)c1cccs1,i,i,35.4
Cc1ccc(NC(=O)Cn2c(/C=C/c3ccccc3)nc3ccccc32)cc1C,i,i,i
CCc1cccc(C)c1NC(=O)c1cc(C)oc1C,i,i,i
CCn1c(=O)n(CC)c2cc(S(=O)(=O)NCCOc3ccccc3)c(C)cc21,i,i,i
Cc1ccc2c(C)nc(Nc3nc(CSc4nc5ccccc5[nH]4)cc(=O)[nH]3)nc2c1,i,i,i
CC(C)OC(=O)CSc1nnc(CNc2nc(-c3ccccc3)cs2)n1C,i,i,i
COc1cc(/C=N/NC(=O)CCc2ccccc2)ccc1O,i,i,i
COc1ccc2oc(-c3ccccc3)c(C(=O)N3CCOCC3)c2c1,i,i,i
O=C(NCCc1ccccc1)c1ccccc1NS(=O)(=O)N1CCCC1,i,i,i
Cc1cc(C)nc(SCc2nnc(SCC(=O)Nc3nccs3)n2Cc2ccco2)n1,i,i,41
CCOC(=O)c1c(C)n(C)c2ccc(OC(=O)c3ccc([N+](=O)[O-])cc3)cc12,nt,nt,i
CCOC(=O)C(=O)NNc1cccc(C)c1C,nt,nt,44.6
CCOc1ccc(-n2c(SCC(=O)Nc3ccc4c(c3)OCO4)nc3ccccc3c2=O)cc1,i,i,45.4
CCOc1cc(S(=O)(=O)NCc2ccccn2)c(C)cc1C,i,i,i
Cc1nn(Cc2ccccc2)c(C)c1NC(=O)CSc1nc(-c2ccccc2)nc2c1cnn2-c1ccccc1,i,i,i
O=C(Oc1cc(-c2ccccc2)no1)c1ccc(F)cc1,i,i,i
CCOC(=O)c1cc(-c2ccccc2)n(CCC(=O)O)c1C,i,i,i
